For 40 molecules, Potency, activity change, negative = inhibition and outcome results are on record in PubChem BioAssay (Tox21).

Inconclusive results are not listed. A call without a number means that no potency is given here. Values without a mark were called inactive. Activity calls are given as the source filed them. The call rests on the fitted dose curve.
Potency means the concentration at half of the fitted maximal effect.

Sequence of Acetylcholinesterase (Homo sapiens) (P22303 whole entry, looked up): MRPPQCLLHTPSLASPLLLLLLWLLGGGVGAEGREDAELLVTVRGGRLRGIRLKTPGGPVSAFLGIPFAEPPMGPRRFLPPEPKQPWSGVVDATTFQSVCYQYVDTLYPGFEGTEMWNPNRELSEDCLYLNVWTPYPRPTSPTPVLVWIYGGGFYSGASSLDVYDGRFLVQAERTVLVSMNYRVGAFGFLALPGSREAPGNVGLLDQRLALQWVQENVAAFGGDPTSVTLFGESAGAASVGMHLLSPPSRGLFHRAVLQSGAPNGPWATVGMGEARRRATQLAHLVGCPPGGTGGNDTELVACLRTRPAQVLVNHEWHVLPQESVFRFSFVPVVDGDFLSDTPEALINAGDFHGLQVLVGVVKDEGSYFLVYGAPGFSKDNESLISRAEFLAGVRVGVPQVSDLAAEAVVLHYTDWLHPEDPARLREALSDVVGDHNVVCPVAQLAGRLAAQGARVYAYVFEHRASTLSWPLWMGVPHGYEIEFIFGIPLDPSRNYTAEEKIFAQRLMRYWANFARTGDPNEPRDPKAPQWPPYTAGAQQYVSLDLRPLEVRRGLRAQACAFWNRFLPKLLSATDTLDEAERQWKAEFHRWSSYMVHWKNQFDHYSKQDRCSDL

This assay concerns the target Acetylcholinesterase (Homo sapiens) (UniProt P22303). Description: Acetylcholinesterase (AChE) small molecule antagonists: fluorescence cell-based qHTS assay (AID 1347398). Further: nearly all actives have a fitted effect of over 50% in size. The note with it: SH-SY5Y cells; Potency: AChE activity; outcome: AChE activity; series mostly up to 115 µM. In short, it runs like this: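 SH-SY5Y cells (2000/well), attached overnight, incubated with compound 30 min at 37 C. Acetylthiocholine plus Thiolite Green then added for 40 min at room temperature. Thiocholine fluorescence (Ex/Em 490/520 nm) reports cellular AChE activity.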
For orientation: qHTS replaces the single test concentration by a dilution series.
As for `CCCCNC(=S)NCCCC`, the Potency result was “inactive”.

Take `CCCC/C=C/CCCCO`: the Potency entry is “inactive”.

Take `COCC(C)N` (stereo not given): the Potency entry was “inactive”.

Take `Clc1ccccc1C(c1ccccc1)(c1ccccc1)n1ccnc1`: the Potency result was “inactive”.

In the case of `Cc1[nH]nc2c1N=C(c1ccccc1Cl)c1cc([N+](=O)[O-])ccc1N2`, the Potency entry is “inactive”.

In the case of `COc1cccc(N(C)C(=S)Oc2ccc3c(c2)CCCC3)n1`, the Potency result was “inactive”.

For the molecule `CCc1nccnc1CC`, the activity change, negative = inhibition was 3.3% [at 23.8 µM].

For the molecule `O=C(NCc1ncc(C(F)(F)F)cc1Cl)c1c(Cl)cccc1Cl`, the Potency result was “inactive”.

Take `C=CCn1c(=O)n([C@@H]2O[C@H](CO)[C@@H](O)[C@H]2O)c2nc(N)[nH]c(=O)c21`: the Potency entry is “inactive”.

On to `CCCCCCCCC(=O)OCC`, for which the Potency entry is “inactive”.

As for `Cc1cccc(Nc2ccncc2S(=O)(=O)NC(=O)NC(C)C)c1`, the Potency result was “inactive”.

As to `Cn1nnc2c(C(N)=O)ncn2c1=O`, the Potency result was “inactive”.

For `CCCCCCS`, the Potency result is “inactive”.

For `Cc1cc(C)c(/C=C2\C(=O)Nc3ccccc32)[nH]1`, the Potency result is “inactive”.

In the case of `O=C1OCc2ccccc21`, the Potency result is “inactive”.

Take `COc1ccc(-c2cc(C(F)F)nn2-c2ccc(S(N)(=O)=O)cc2)cc1F`: the Potency result was “inactive”.

`CCCCCCCC(=O)OCC(O)CO` (stereo not given): the Potency entry was “inactive”.

On to `CNC(=O)Nc1ccc(Cl)c(Cl)c1`, for which the Potency entry is “inactive”.

Regarding `CC(C)OC(=O)C(C)(C)Oc1ccc(C(=O)c2ccc(Cl)cc2)cc1`, the Potency result was “inactive”.

`N#Cc1ccccc1O`: the Potency entry was “inactive”.

On to `CCCCCCCCCCC`, for which the Potency entry was “inactive”.

Consider `NC(=S)Nc1cccc2ccccc12`, for which the activity change, negative = inhibition is -3.97% [at 10.5 µM].

`CCCCCCCC(C)=O`: the Potency result is “inactive”.

Turning to `Cc1cccc(C)c1NC(=O)CN1CCN(CCCC(c2ccc(F)cc2)c2ccc(F)cc2)CC1`, the Potency entry was “inactive”.

Take `CCN=C1C=CC(=C(c2ccc(N(CC)CC)cc2)c2ccc(N(CC)CC)cc2)c2ccccc21`: the Potency is 39.7 µM (active).

For the molecule `O=C(CC(C(=O)OC1CCCCC1)S(=O)(=O)O)OC1CCCCC1` (stereo not given), the Potency result is “inactive”.

On to `CC(C)(C)c1n[nH]c(=S)n(N)c1=O`, for which the Potency result is “inactive”.

Take `CCOC(N)=O`: the Potency result was “inactive”.

`Cc1ccc(S(=O)(=O)NC(=O)NC2CCCCC2)cc1`: the Potency result was “inactive”.

Consider `CC/C=C\C#N`, for which the Potency result is “inactive”.

For `[Na+]`, the Potency result is “inactive”.

Turning to `CC1=CC(C)C(C=O)C(C)C1` (stereo not given), the Potency result was “inactive”.

As to `C/C=C(\C)C(=O)OC/C=C(\C)CCC=C(C)C`, the Potency result is “inactive”.

Regarding `CC(=O)Nc1c(I)cc(I)c(C(=O)O)c1I`, the Potency entry is “inactive”.

For `CC(C)(C)c1cc(/C=C2\SC(=N)NC2=O)cc(C(C)(C)C)c1O`, the result was inactive.

On to `Cc1cccc(OCCOc2cccc(C)c2)c1`, for which the Potency entry is “inactive”.

In the case of `O=C(NCCCN1CCOCC1)c1ccc(Cl)cc1`, the Potency result is “inactive”.

Take `O=C(O)c1cc(O)c(O)c(O)c1`: the Potency entry is “inactive”.

As to `C=CC(=O)OCCCCCCCC`, the Potency result was “inactive”.

On to `CCCCCC[C@@H](CCC)C(=O)O`, for which the Potency entry is “inactive”.
